The structures appear in SMILES notation. Records with an inconclusive call do not appear. A number with no mark means an inactive call. Calls follow the shape of the dose curve; as a rule, active = well fitted activation curve with a large enough effect in the signal ratio in the repeat runs, with a control signal flat (not every such curve was filed as active); inconclusive = weak or mixed curves; inactive = flat fitted curve, though single readings scatter; the % refers to the signal ratio.

Data on 40 molecules can be found in PubChem BioAssay (Tox21).
% is scaled to controls: 0 for no effect and ±100 for the full control effect.

This test in a line: qHTS assay for small molecule activators of the heat shock response signaling pathway (AID 743210). Particulars: HeLa HSE-bla reporter, beta-lactamase ratio, 5 h; series mostly up to 62.6 µM; activation: at the top concentration. From the text: U.S. Tox21 Program National Center for Advancing Translational Sciences [NCATS] NIH Chemical Genomics Center [NCGC] U.S. Environmental Protection Agency [EPA] National Institutes of Environmental Health Sciences [NIEHS] National Toxicology Program [NTP] U.S. Food and Drug Administration [FDA] Tox21 Assay Overview: Various chemicals, environmental and physiological stress conditions may lead to the activation of heat shock response/ unfolded protein response (HSR/UPR). There are three heat shock transcription factors (HSFs) (HSF-1, -2, and -4) mediating transcriptional regulation of the human HSR. To identify the compounds that activate HSR signaling, HSE-bla HeLa cell line (Invitrogen, Carlsbad, CA, USA) containing a beta-lactamase reporter gene under the control of the heat shock response elements was used to screen the Tox21 10K compound library.
Tox21 Assay Protocol Summary: The CellSensor HSE-bla HeLa cells (Invitrogen, Carlsbad, CA, USA) were dispensed at 1500 cells/6uL/well into 1536-well black wall/clear bottom plates using a Multidrop combi (Thermo Fisher Scientific, Waltham, MA) dispenser. After the assay plates were incubated at 37 C and 5% CO2 overnight, 23 nL of compounds dissolved in DMSO, positive controls or DMSO only was transferred to the assay plate by a Pintool station (Kalypsys, San Diego, CA). The plates were incubated at 37 C for 5 h. After 1 uL of LiveBLAzerTM B/G FRET substrate was added using a Flying Reagent Dispenser (Beckman Coulter, Indianapolis, IN, USA), the plates were incubated at room temperature for 2.5 h, and fluorescence intensity was measured by an Envision plate reader (PerkinElmer, Shelton, CT).
On the technique in general: qHTS replaces the single test concentration by a dilution series.
`CCCC(=O)C(C)=O`: the “activation” value was 0.372%.

Turning to `CC(C)C(=O)OCc1cccc(OC(=O)[C@@H]2N3C(=O)[C@@H](NC(=O)Cc4ccccc4)[C@H]3SC2(C)C)c1`, the “activation” value is 2.83%.

With `C=C1CC/C=C(\C)CC[C@@H]2[C@@H]1CC2(C)C`, the “activation” value was -0.515%.

As for `O=C(O)C(=O)Cc1ccccc1`, the “activation” value was -0.303%.

On to `Cc1cccc(C)c1NC(=O)c1ccccc1C(=O)O`, for which the “activation” value is 0.168%.

For the molecule `CCCCCCOc1ccccc1C(N)=O`, the “activation” value was 1.11%.

With `C=Cc1ccccn1`, the “activation” value is -0.58% [at 81.1 µM].

In the case of `C[C@@H](O)[C@H]1C(=O)N2C(C(=O)O)=C(SCCN=CN)C[C@H]12`, the “activation” value is -1.91%.

`CCCN1C[C@H](CSC)C[C@@H]2c3cccc4[nH]cc(c34)C[C@H]21`: the “activation” value is -0.25%.

For the molecule `CCC(C=O)CC`, the “activation” value was 0.305% [at 81.1 µM].

For the molecule `Nc1cccc(O)c1`, the “activation” value is 0.372% [at 81.1 µM].

With `O=C1O[C@@H]2[C@@H](O)[C@H](O)O[C@@H]2[C@H]1O`, the “activation” value is -0.11%.

As to `Cc1ccc(C=O)cc1C`, the “activation” value is -1.73%.

Consider `CC(=O)c1ccc2c(c1)Cc1ccccc1-2`, for which the “activation” value is -0.122%.

With `CC(=O)Nc1ccc(S(=O)(=O)Cl)cc1`, the “activation” value was -0.0831%.

Regarding `O=C1CC(c2ccc(Cl)cc2)CC(=O)N1`, the “activation” value was -1.36%.

As to `CC(CC=O)CCCC(C)(C)O` (stereo not given), the “activation” value was -0.493%.

Turning to `CCCCCCCCCC(C)=O`, the “activation” value was -0.172% [at 81.1 µM].

On to `CCCCNC1CC(C)(C)NC(C)(C)C1`, for which the “activation” value was -0.282%.

For `CC(=O)OC(C)OC(=O)C(C)c1ccc(-c2ccccc2)c(F)c1` (stereo not given), the “activation” value was -0.495%.

`O=C(O)c1cc(Cl)cc([N+](=O)[O-])c1Cl`: the “activation” value was -0.317%.

`CC(C)C(=O)OCCc1ccccc1`: the “activation” value is -1.08%.

In the case of `CCC(CC)CO`, the “activation” value is -0.266%.

Turning to `O=P(O)(O)OP(=O)(O)O`, the “activation” value is -0.0744%.

Consider `CCOCCOC(=O)/C=C/c1ccc(OC)cc1`, for which the “activation” value is 1.54%.

In the case of `C[C@@H]1O[C@@H](O[C@@H]2[C@@H](O)[C@H](OCCc3ccc(O)c(O)c3)O[C@H](CO[C@@H]3O[C@H](CO)[C@@H](O)[C@H](O)[C@H]3O)[C@H]2OC(=O)/C=C/c2ccc(O)c(O)c2)[C@H](O)[C@H](O)[C@H]1O`, the “activation” value is 0.1%.

In the case of `O=C1c2ccccc2C(=O)N1CCl`, the “activation” value was -0.248%.

On to `Nc1ncnc(Nc2ccccc2)n1`, for which the “activation” value was -1.04%.

Consider `FC(F)(F)c1ccccc1-n1ccnc1`, for which the “activation” value was 0.669%.

As to `COCCc1ccc(OCC2CO2)cc1` (stereo not given), the “activation” value is -0.325%.

Consider `CN(C)C(=O)CNC(=O)Cc1ccccc1`, for which the “activation” value was 0%.

As to `COc1nccnc1NS(=O)(=O)c1ccc(N)cc1`, the “activation” value was -0.804%.

Turning to `O=C(c1ccc(O)cc1)c1ccc(O)c(O)c1O`, the “activation” value was -0.986% [at 81.1 µM].

On to `O=C(OCC(O)CO)c1ccccc1Nc1ccnc2c(C(F)(F)F)cccc12` (stereo not given), for which the “activation” value is 0.917%.

On to `CCCCCCCCCCCCCC`, for which the “activation” value was -0.632%.

On to `CCCC/C=C\CCCCCCCCCC=O`, for which the “activation” value was 0.4%.

On to `CO[C@@H]1[C@@H](OC(N)=O)[C@@H](O)[C@H](Oc2ccc3c(O)c(NC(=O)c4ccc(O)c(CC=C(C)C)c4)c(=O)oc3c2C)OC1(C)C`, for which the “activation” value is 0.784%.

As to `Cc1ccccc1C(=O)Nc1ccc(C(=O)N2CCCC(N(C)C)c3ccccc32)cc1` (stereo not given), the “activation” value is -0.358%.

With `Nc1ccc2cc(S(=O)(=O)O)cc(O)c2c1`, the “activation” value is -0.0744%.

Take `C=CC(OCC)OCC`: the “activation” value was 0.582%.
